In PMC7862700, “An all-to-all approach to the identification of sequence-specific readers for epigenetic DNA modifications on cytosine” one finds binding signal data, which are given here for seven sequences.

Assay in all cases: DAPPL (digital affinity profiling via proximity ligation, sequencing); 10 mM Tris-HCl pH 7.5, 50 mM NaCl, 1 mM DTT, 4% glycerol, room temperature, 30 min; GST-TFs on glutathione beads, 16-mer random dsDNA library, 0.1% formaldehyde crosslink after washing; high values mean tight binding
Common to all, as to settings: protein: recombinant; tags: N-terminal GST; dsDNA, one strand shown

Assay [1] concerns the target T1, ERF (Homo sapiens, UniProt P50548 1-548).
T1 sequence: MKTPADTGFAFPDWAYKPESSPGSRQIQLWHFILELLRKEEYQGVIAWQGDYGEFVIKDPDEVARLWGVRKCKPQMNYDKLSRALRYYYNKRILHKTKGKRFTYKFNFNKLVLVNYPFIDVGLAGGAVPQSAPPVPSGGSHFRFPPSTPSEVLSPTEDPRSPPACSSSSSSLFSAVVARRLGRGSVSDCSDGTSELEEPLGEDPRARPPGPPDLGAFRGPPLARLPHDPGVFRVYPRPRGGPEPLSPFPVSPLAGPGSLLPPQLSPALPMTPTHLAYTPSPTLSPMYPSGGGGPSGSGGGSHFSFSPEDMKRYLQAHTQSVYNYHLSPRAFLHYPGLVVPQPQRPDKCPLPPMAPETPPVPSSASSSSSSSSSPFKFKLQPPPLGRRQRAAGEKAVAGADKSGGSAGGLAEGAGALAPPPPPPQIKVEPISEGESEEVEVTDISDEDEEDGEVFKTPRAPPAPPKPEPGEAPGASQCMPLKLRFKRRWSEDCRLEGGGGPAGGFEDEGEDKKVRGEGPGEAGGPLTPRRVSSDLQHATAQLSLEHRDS
Put shortly:
(§1)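 Yeast served to express human transcription factors as GST fusions, which were then captured on glutathione beads and labelled with DNA barcodes. Pooled with a tag-only sample, they were incubated with 200 nmole of a 16-mer random double-stranded DNA library for 30 min at room temperature in Tris/NaCl/DTT/glycerol buffer, washed, crosslinked with 0.1% formaldehyde, ligated by proximity, amplified by PCR and sequenced. Dividing each hexamer's read frequency for a factor by its frequency for the tag-only sample gives the binding signal.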

Assay [2] addresses T2, ETV3L (Homo sapiens, UniProt Q6ZN32 1-361).
T2 sequence: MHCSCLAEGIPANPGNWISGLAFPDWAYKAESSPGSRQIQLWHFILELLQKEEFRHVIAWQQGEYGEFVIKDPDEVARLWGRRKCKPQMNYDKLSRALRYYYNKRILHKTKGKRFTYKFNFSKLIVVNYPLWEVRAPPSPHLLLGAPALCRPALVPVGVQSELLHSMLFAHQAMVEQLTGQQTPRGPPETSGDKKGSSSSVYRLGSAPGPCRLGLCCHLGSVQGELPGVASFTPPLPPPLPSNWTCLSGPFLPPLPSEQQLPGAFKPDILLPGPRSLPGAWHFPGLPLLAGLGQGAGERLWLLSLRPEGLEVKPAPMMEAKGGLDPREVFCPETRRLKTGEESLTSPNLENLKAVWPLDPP
The essentials:
as §1

In assay [3] the target is T3, ETS2 (Homo sapiens, UniProt P15036 1-469).
T3 sequence: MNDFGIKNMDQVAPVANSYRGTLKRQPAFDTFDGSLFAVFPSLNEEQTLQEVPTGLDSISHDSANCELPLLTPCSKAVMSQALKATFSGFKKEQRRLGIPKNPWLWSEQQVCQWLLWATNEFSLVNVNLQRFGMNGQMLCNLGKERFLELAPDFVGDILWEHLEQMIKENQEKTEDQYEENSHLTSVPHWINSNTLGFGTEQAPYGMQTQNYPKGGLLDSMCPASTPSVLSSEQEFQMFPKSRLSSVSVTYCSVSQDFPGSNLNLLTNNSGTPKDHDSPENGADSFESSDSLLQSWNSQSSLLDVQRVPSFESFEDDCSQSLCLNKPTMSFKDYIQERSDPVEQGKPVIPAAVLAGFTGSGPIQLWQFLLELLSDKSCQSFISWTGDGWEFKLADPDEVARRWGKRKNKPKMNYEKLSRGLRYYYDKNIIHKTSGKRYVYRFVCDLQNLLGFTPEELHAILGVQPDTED
The essentials: as §1

Assay [4] deals with T4, SPDEF (Homo sapiens, UniProt O95238 1-335).
T4 sequence: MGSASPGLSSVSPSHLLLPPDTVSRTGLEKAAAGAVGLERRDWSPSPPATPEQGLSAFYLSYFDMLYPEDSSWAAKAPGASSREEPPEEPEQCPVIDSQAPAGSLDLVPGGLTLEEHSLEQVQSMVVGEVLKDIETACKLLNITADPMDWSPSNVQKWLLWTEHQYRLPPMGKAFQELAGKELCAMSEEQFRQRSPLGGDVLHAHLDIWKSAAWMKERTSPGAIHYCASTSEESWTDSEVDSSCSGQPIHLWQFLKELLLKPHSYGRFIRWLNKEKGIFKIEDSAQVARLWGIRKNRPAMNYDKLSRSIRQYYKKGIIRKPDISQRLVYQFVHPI
The essentials:
as §1

The target in assay [5] is T5, ETV7 (Homo sapiens, UniProt Q9Y603 1-341).
T5 sequence: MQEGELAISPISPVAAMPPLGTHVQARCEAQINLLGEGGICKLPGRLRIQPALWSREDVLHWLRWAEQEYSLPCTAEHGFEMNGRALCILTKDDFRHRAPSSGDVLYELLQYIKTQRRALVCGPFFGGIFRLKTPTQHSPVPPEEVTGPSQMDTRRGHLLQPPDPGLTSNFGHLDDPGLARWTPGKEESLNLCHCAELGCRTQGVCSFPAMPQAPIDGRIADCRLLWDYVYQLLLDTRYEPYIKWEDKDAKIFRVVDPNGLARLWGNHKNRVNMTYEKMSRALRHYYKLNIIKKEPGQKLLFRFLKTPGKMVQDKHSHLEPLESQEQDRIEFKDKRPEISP
The essentials:
as §1

The target of assay [6] is T6, ELF5 (Homo sapiens, UniProt Q9UKW6-2 1-255).
T6 sequence: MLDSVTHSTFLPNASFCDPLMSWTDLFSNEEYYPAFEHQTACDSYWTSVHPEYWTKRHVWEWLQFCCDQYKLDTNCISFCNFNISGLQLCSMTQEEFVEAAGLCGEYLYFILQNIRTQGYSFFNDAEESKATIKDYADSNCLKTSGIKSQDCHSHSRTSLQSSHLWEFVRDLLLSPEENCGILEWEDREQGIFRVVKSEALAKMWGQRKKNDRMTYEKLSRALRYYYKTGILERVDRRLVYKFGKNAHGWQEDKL
The essentials:
as §1

In assay [7] the target is T7, ETV3 (Homo sapiens, UniProt P41162-2 1-143).
T7 sequence: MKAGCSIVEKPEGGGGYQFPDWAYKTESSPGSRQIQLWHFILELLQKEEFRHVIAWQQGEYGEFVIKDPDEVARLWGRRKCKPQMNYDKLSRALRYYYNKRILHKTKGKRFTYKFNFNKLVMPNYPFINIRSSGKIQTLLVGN
The essentials: as §1

The target of assay [8] is ETV6 (Homo sapiens, UniProt P41212 1-452). The essentials: as §1
ETV6, sequence (P41212 whole entry): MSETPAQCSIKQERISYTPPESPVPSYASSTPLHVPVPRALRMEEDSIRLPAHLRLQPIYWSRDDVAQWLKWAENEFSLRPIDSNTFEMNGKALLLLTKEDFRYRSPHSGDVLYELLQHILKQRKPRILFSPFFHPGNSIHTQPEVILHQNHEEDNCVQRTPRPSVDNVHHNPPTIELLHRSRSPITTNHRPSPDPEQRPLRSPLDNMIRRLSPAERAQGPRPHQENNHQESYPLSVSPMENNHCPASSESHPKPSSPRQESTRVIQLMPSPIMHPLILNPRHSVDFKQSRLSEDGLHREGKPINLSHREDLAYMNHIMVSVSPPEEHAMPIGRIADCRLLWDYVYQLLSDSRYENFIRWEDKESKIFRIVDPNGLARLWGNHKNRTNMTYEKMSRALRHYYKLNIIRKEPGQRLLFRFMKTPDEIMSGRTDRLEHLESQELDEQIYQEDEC

Consider CTCGTG, for which the binding signal in assay [1] was 1.12 fold enrichment (6-mer frequency, TF over GST control); in assay [2] it was 1.01 fold enrichment (6-mer frequency, TF over GST control); in assay [3], 1.13 fold enrichment (6-mer frequency, TF over GST control); in assay [4] it was 1.07 fold enrichment (6-mer frequency, TF over GST control); in assay [5], 1.12 fold enrichment (6-mer frequency, TF over GST control); in assay [6], 1.11 fold enrichment (6-mer frequency, TF over GST control). Also, the binding signal is 1.08 fold enrichment (6-mer frequency, TF over GST control) in assay [7] and 1.02 fold enrichment (6-mer frequency, TF over GST control) in assay [8].

In the case of TACAAG, the binding signal is 1.1 fold enrichment (6-mer frequency, TF over GST control) in assay [1]; 1.05 fold enrichment (6-mer frequency, TF over GST control) in assay [2]; 1.1 fold enrichment (6-mer frequency, TF over GST control) in assay [3]; 1.1 fold enrichment (6-mer frequency, TF over GST control) in assay [4]; 1.02 fold enrichment (6-mer frequency, TF over GST control) in assay [5]; 1.06 fold enrichment (6-mer frequency, TF over GST control) in assay [6]. The binding signal in assay [7] is 1.02 fold enrichment (6-mer frequency, TF over GST control); in assay [8] it was 1.04 fold enrichment (6-mer frequency, TF over GST control).

For CGCCCC, the binding signal is 1.28 fold enrichment (6-mer frequency, TF over GST control) in assay [1]; 1.31 fold enrichment (6-mer frequency, TF over GST control) in assay [2]; 1.05 fold enrichment (6-mer frequency, TF over GST control) in assay [3]; 1.18 fold enrichment (6-mer frequency, TF over GST control) in assay [4]; 1.2 fold enrichment (6-mer frequency, TF over GST control) in assay [5]; 1.1 fold enrichment (6-mer frequency, TF over GST control) in assay [6]. The binding signal in assay [7] is 1.16 fold enrichment (6-mer frequency, TF over GST control); in assay [8], 1.19 fold enrichment (6-mer frequency, TF over GST control).

Turning to ACAAAA, the binding signal was 1.18 fold enrichment (6-mer frequency, TF over GST control) in assay [1]; 1.2 fold enrichment (6-mer frequency, TF over GST control) in assay [2]; 1.2 fold enrichment (6-mer frequency, TF over GST control) in assay [3]; 1.11 fold enrichment (6-mer frequency, TF over GST control) in assay [4]; 1.15 fold enrichment (6-mer frequency, TF over GST control) in assay [5]; 1.21 fold enrichment (6-mer frequency, TF over GST control) in assay [6]. Moreover, the binding signal in assay [7] is 1.13 fold enrichment (6-mer frequency, TF over GST control); in assay [8], 1.17 fold enrichment (6-mer frequency, TF over GST control).

For GCACAT, the binding signal was 1.2 fold enrichment (6-mer frequency, TF over GST control) in assay [1]; 1.19 fold enrichment (6-mer frequency, TF over GST control) in assay [2]; 1.12 fold enrichment (6-mer frequency, TF over GST control) in assay [3]; 1.28 fold enrichment (6-mer frequency, TF over GST control) in assay [4]; 1.07 fold enrichment (6-mer frequency, TF over GST control) in assay [5]; 1.1 fold enrichment (6-mer frequency, TF over GST control) in assay [6]. Besides, the binding signal is 1.15 fold enrichment (6-mer frequency, TF over GST control) in assay [7] and 1.14 fold enrichment (6-mer frequency, TF over GST control) in assay [8].

As to TTCGAT, the binding signal is 1.4 fold enrichment (6-mer frequency, TF over GST control) in assay [1]; 1.33 fold enrichment (6-mer frequency, TF over GST control) in assay [2]; 1.33 fold enrichment (6-mer frequency, TF over GST control) in assay [3]; 1.18 fold enrichment (6-mer frequency, TF over GST control) in assay [4]; 1.22 fold enrichment (6-mer frequency, TF over GST control) in assay [5]; 1.2 fold enrichment (6-mer frequency, TF over GST control) in assay [6]. Also, the binding signal in assay [7] is 1.24 fold enrichment (6-mer frequency, TF over GST control); in assay [8], 1.14 fold enrichment (6-mer frequency, TF over GST control).

CTGTCA: the binding signal in assay [1] is 1.17 fold enrichment (6-mer frequency, TF over GST control); in assay [2] it was 1.22 fold enrichment (6-mer frequency, TF over GST control); in assay [3] it was 1.14 fold enrichment (6-mer frequency, TF over GST control); in assay [4], 1.06 fold enrichment (6-mer frequency, TF over GST control); in assay [5] it was 1.12 fold enrichment (6-mer frequency, TF over GST control); in assay [6] it was 1.14 fold enrichment (6-mer frequency, TF over GST control). Further, the binding signal in assay [7] was 1.09 fold enrichment (6-mer frequency, TF over GST control); in assay [8], 1.1 fold enrichment (6-mer frequency, TF over GST control).
